Source: PubChem BioAssay (National Center for Advancing Translational Sciences (NCATS))
This is a sample that favours compounds with a hit; in the whole collection about 5.7% have one here.
L3MBTL1 inh: L3MBTL1 (human) inhibition. AlphaScreen L3MBTL1–H3K9me1 peptide binding. actives 0.66% (n = 230,000). Potency, µM (series often up to 57.1 µM), inactives show top-dose activity, negative = inhibition, usual class: inhibitors. Q9Y468. AID 485360; further: potency means the concentration at half of the fitted maximal effect; on the % scale 0 is the no-effect control and ±100 the full control effect; nearly all actives have a fitted effect of over 60% in size
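Displacement of a biotinylated histone H3(1-15) peptide monomethylated at Lys9 (75 nM) from L3MBTL1 (50 nM) was measured by AlphaScreen after a 30 min room-temperature compound incubation; cefsulodin titration served as intraplate control.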
JMJD2A Tudor inh: inhibitors of human JMJD2A Tudor domain | O75164 | AlphaScreen JMJD2A-Tudor / H3K4me3 peptide binding | Potency, µM (titrated, usually from 114 µM), for the others: at the highest dose activity change, negative = inhibition, actives largely listed as inhibitors | actives 4.4% (n = 390,000) | AID 504339; further: potency means the concentration at half of the fitted maximal effect; on the % scale 0 is the no-effect control and ±100 the full control effect; nearly all actives have a fitted effect of over 50% in size
JMJD2E inh: inhibitors of human JMJD2E histone demethylase | JMJD2E catalytic domain, FDH-coupled NADH fluorescence (FDH is formaldehyde dehydrogenase) | Potency, µM (series often up to 57.1 µM), inactives show at the highest dose activity change, negative = inhibition, actives largely listed as inhibitors | actives 1.6% (n = 230,000); active means well fitted inhibition curve with a large enough effect, not every such curve was filed as active; inconclusive means small, poorly fitted or top-dose-only effect, or another doubt; inactive means no such curve, though single readings can be large or run the other way;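 further: potency means the concentration at half of the fitted maximal effect; 0% = wells with enzyme and -100% = buffer wells without enzyme; nearly all actives have a fitted effect of over 50% in size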
Target sequence (B2RXH2 1-337 limits assumed): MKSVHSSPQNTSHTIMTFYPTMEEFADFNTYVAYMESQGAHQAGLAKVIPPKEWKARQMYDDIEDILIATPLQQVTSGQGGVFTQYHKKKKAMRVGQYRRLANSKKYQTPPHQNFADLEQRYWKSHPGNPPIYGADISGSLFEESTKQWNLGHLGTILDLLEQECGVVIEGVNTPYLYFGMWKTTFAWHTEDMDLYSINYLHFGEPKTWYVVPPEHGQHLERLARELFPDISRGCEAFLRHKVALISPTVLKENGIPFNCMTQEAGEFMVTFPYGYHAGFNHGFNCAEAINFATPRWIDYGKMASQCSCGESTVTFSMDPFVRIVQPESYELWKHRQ
BAZ2B inh: blocks human BAZ2B | Potency, µM (top dose mostly 114 µM), for the others: top-dose activity change, negative = inhibition, hits mostly inhibitors | Q9UIF8 | actives 4.4% (n = 360,000) | AlphaScreen BAZ2B-H3K14Ac peptide displacement | AID 504333; further: potency means the concentration at half of the fitted maximal effect; on the % scale 0 is the no-effect control and ±100 the full control effect; nearly all actives have a fitted effect of over 60% in size
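BAZ2B (50 nM) with biotin-H3(5-23)K14Ac peptide (50 nM) in PBS pH 7.4, 0.01% Tween-20, preformed 30 min, then compound 30 min at room temperature; top concentration 110uM. AlphaScreen streptavidin donor/nickel chelate acceptor beads (10 ug/mL final), 20 min dark, signal read.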
HP1b chromo inh: HP1-beta chromodomain-methylated histone interaction inhibition. actives 0.56% (n = 390,000). P83916. AlphaScreen HP1-beta / biotin-H3K9me3 peptide binding. Potency, µM (series often up to 114 µM), without a hit: at the top dose activity change, negative = inhibition, usual class: inhibitors; further: potency means the concentration at half of the fitted maximal effect; nearly all actives have a fitted effect of over 70% in size
Target sequence (P83916 whole entry, looked up): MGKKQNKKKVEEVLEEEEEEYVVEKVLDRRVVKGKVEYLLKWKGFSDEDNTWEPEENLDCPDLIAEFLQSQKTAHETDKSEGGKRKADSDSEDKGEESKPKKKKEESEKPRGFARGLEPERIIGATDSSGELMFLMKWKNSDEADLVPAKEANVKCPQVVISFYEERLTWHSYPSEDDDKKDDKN
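HP1-beta protein (50 nM final) preincubated 30 min at room temperature with biotinylated H3(1-18)K9me3 peptide (50 nM) in PBS pH 7.4, 0.01% Tween-20, then compound added for 30 min. AlphaScreen streptavidin donor/nickel chelate acceptor beads (10 ug/mL final), 30 min dark, luminescence read.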
PI5P4Ka inh: PI5P4K alpha (human) kinase inhibition | P48426 | PI5P4Kalpha enzyme, ADP-Glo luminescence, 60 min; stronger effect = lower value | max response, % | actives 1.2% (n = 330,000) | AID 652105; active means max response of -50% or lower; inconclusive means between -30% and -50%; inactive means -30% or higher; further: value at the top dose of about 77 µM; on the % scale 0 is the no-effect control and ±100 the full control effect
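qHTS, 1536-well: enzyme/substrate mix, compound by pin tool, 5 microM ATP final; RT 60 min; ADP-Glo reagents 1 (45 min) then 2 (30 min); luminescence.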
* = called active by the depositor; ? = inconclusive; . = no result shown; [ ] = another dose, or the depositor's remark. Unless noted, the call rests on the fitted dose curve; in most records, active means well fitted inhibition curve with a large enough effect; inconclusive means small, poorly fitted or top-dose-only effect; inactive means no such curve, though single readings can be large or run the other way.

SMILES	L3MBTL1 inh	JMJD2A Tudor inh	JMJD2E inh	BAZ2B inh	HP1b chromo inh	PI5P4Ka inh
Cc1oc(-c2ccc(Cl)cc2)nc1CN1CCC(C(=O)NCCCN2CCOCC2)CC1	34%	-9%	-11%	4%	25%	.
O=C(CCc1ccccc1)NC(c1cccs1)c1cc(Cl)c2cccnc2c1O (configuration not stated)	0%	-21%	4%	-18%	31%	7
Cc1ccc2c(c1)c1c(n2CC(O)Cn2c(C)nc3ccccc32)CCCC1 (configuration not stated)	.	?	11%	9%	7%	9
CCN(CC)c1ccc(N=C2C(=O)Nc3ccccc32)cc1	.	16µM*	.	11µM*	?	?
Nc1ccc(CCn2ccnc2)cc1	.	79µM*	.	45µM*	37%	6
COc1cc(CN2CCN(C(=O)CC(C)C)CC2)c([N+](=O)[O-])cc1OC	3%	22µM*	.	45µM*	?	-1
CCCN1C=CC(=C/C=C(\C#N)C(=O)OCC)C=C1	-6%	.	-11%	50µM*	.	.
CCC1=NN(C(=O)c2ccc(Cl)cc2)C(O)(c2ccccc2)C1 (configuration not stated)	?	-32%	.	50µM*	16%	1
CCOc1ccc(/C=C/C(=O)c2c(O)cc(C)oc2=O)cc1	-9%	-30%	.	-35%	13%	-6
O=[N+]([O-])c1ccc(N=Cc2sc3ccccc3c2O)cc1	2%	-5%	?	-24%	14%	5
NNc1nnc(-c2ccccc2)c(-c2ccccc2)n1	.	?	?	79µM*	4%	.
COC/C=C/C1=CC2=CC(=O)C(C)(OC(=O)c3cnc4ccccc4n3)C(=O)C2=CN1CCc1ccccn1 (configuration not stated)	.	.	22%[11.4 µM]	.	.	.
C=C(C)C1CC=C(CN2CC(C)OC(C)C2)CC1 (configuration not stated)	.	4µM*	?	?	?	-5
CCN1C(=O)/C(=C\C=C2/C=CC=CN2CC)SC1=S	?	?	?	22µM*	40µM*	-29
Cc1ccc(-n2ncc(C(=O)NCc3ccco3)c2C2CCN(C(=O)OC(C)(C)C)CC2)cc1	.	-30%	.	1%[57.1 µM]	11%	.
COc1ccc(CCNC(=O)CCc2c(C)nc3c4c(C)cc(C)nc4nn3c2C)cc1OC	.	-16%	.	-10%	28%	.
FC(F)(F)c1ccccc1CNCc1ccc2c(c1)OCO2	.	20µM*	.	?	?	-1
CC(C)c1ccc(/C=c2\sc3n(c2=O)C(N)=C(C#N)C(c2ccc(C(C)C)cc2)C=3C(N)=O)cc1 (configuration not stated)	.	-12%	.	.	17%	?
CN(C)c1cccc(NC(=O)c2cccc3ccccc23)c1	.	22µM*	.	28µM*	50µM*	-4
COc1cccc(/C=N/NC(=O)COc2cccc3cccnc23)c1O	9%	-16%	?	-16%	50%	0
Cc1ccccc1/C=C/C(=O)c1ccc([N+](=O)[O-])o1	-5%	?	.	35µM*	?	-10
C[C@@H]1CN([C@@H](C)CO)C(=O)CCCn2nncc2CO[C@@H]1CN(C)S(=O)(=O)c1ccccc1	.	.	.	.	.	-2
OCCN1CCN(CCOc2ccccc2-c2ccccc2)CC1	27%	-18%	4%	13%	6%	-3
O=C(NCCCn1ccnc1)C(=O)NCC1OCCCN1S(=O)(=O)c1ccc(F)cc1 (configuration not stated)	?	-33%	6%	50µM*	15%	3
OCCN1CCN(c2cc(-c3ccccc3)c3ccccc3n2)CC1	-9%	0.79µM*	?	40µM*	?	-5
COC(=O)c1ccc(CNCC(O)COc2ccc(-c3ccccc3)cc2)cc1 (configuration not stated)	.	-15%	.	-13%	13%	79
COc1ccccc1C(=O)N1CCN(C2CCN(Cc3ccccc3)CC2)CC1	.	7.9µM*	?	56µM*	?	-1
COC(=O)C1=C(C(=O)OC)C(c2cc(Cl)ccc2O)c2sc(=O)[nH]c2S1 (configuration not stated)	-6%	?	-12%	?	-24%	.
CCc1ccc(NC(=O)CSC2=Nc3ccccc3C3=NC(CC(=O)NCc4ccccc4)C(=O)N23)cc1 (configuration not stated)	.	-29%	.	?	13%	.
